Measured values: the supplement of paper PMC11732987, “Enantioselective OTUD7B fragment discovery through chemoproteomics screening and high-throughput optimisation” (Communications Chemistry, 2025)

What was measured:
Assay in all cases: log2 ratio of Biotin-Ahx-Ub-VS probe labelling (fragment/DMSO); higher = less target engagement (more negative = stronger competition), active = hit call of the paper (q ≤ 0.05, log2 ratio ≤ -1)
Conditions in all cases: compound concentration: 200 uM; treatment time: 3 h
OTUD6B = molecular target: T1, OTUD6B (UniProt Q8N6M0)
T1 sequence (whole entry): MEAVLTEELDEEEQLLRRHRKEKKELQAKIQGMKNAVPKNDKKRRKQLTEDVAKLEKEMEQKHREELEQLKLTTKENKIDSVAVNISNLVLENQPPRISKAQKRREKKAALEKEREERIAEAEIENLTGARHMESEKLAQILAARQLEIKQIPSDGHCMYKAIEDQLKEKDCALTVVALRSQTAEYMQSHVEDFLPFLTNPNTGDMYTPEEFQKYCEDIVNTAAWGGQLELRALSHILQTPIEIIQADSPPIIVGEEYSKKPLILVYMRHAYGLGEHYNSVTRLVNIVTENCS
How it was run: (§1)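 HEK293T lysate, 495 µg per sample in Tris/CHAPS/IGEPAL buffer with protease inhibitors, was treated in triplicate with fragment at 200 µM or vehicle for 3 h and then with Biotin-Ahx-Ub-VS at 0.5 µM final for 1 h. Labelled DUBs were NeutrAvidin-enriched, digested with LysC and trypsin, and run by diaPASEF LC-MS/MS. Spectronaut label-free quantities were global-median-normalised, and values are average log2 fragment/vehicle ratios by unpaired t-test on proteins with ≥2 unique peptides.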

OTUD7B = molecular target: T2, OTUD7B (UniProt Q6GQQ9)
T2 sequence (whole entry): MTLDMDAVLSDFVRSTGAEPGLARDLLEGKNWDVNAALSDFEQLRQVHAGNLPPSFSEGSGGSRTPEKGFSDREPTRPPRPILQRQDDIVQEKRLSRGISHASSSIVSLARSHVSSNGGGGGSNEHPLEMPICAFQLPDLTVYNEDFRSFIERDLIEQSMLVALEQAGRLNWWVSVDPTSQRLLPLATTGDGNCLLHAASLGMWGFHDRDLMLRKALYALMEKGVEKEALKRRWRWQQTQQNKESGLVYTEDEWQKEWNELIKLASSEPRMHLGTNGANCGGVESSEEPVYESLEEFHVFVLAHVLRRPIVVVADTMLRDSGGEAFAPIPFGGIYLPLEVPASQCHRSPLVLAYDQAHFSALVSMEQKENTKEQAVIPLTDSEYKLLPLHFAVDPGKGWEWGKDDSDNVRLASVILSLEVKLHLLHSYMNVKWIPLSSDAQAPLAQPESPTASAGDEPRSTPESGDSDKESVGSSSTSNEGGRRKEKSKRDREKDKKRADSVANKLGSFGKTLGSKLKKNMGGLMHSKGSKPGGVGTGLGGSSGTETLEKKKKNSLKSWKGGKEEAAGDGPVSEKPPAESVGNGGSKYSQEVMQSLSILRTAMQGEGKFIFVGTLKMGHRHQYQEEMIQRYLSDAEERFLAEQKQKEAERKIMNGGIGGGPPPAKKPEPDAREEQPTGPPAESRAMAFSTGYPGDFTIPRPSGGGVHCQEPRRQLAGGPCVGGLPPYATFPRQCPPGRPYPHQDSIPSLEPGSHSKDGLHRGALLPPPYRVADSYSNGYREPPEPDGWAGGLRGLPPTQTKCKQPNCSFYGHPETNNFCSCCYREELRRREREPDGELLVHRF
How it was run: as §1

PRPF8 = PRPF8 (UniProt Q6P2Q9)
How it was run: as §1

PSMD7 = molecular target: T3, PSMD7 (UniProt P51665)
T3 sequence (whole entry): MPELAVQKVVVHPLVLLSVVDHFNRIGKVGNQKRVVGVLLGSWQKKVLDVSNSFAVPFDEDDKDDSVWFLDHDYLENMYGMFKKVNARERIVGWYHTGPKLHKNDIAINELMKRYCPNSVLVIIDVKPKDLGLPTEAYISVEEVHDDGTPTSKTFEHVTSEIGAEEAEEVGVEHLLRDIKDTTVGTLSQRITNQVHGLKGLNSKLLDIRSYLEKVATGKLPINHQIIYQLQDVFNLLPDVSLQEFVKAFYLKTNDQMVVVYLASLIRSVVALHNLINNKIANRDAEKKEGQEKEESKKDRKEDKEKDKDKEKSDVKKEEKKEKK
How it was run: as §1

UCHL1 = UCHL1 (UniProt P09936)
How it was run: as §1

UCHL3 = molecular target: T4, UCHL3 (UniProt P15374)
T4 sequence (whole entry): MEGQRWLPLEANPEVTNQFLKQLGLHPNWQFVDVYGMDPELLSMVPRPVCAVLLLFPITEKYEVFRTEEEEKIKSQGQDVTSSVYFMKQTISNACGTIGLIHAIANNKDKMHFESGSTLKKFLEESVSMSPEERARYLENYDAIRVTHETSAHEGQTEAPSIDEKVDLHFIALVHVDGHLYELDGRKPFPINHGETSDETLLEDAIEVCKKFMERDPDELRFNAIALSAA
How it was run: as §1

UCHL5 = molecular target: T5, UCHL5 (UniProt Q9Y5K5)
T5 sequence (whole entry): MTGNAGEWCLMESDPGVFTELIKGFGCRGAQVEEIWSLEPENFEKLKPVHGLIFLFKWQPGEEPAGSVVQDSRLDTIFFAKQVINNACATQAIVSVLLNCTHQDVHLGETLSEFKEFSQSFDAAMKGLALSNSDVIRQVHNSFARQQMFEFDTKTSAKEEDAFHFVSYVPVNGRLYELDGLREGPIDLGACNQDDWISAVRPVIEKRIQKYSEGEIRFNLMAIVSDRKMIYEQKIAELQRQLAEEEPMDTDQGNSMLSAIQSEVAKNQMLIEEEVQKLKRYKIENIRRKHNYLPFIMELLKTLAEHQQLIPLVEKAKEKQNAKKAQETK
How it was run: as §1

USP10 = USP10 (UniProt Q14694)
How it was run: as §1

USP15 = molecular target: T6, USP15 (UniProt Q9Y4E8)
T6 sequence (whole entry): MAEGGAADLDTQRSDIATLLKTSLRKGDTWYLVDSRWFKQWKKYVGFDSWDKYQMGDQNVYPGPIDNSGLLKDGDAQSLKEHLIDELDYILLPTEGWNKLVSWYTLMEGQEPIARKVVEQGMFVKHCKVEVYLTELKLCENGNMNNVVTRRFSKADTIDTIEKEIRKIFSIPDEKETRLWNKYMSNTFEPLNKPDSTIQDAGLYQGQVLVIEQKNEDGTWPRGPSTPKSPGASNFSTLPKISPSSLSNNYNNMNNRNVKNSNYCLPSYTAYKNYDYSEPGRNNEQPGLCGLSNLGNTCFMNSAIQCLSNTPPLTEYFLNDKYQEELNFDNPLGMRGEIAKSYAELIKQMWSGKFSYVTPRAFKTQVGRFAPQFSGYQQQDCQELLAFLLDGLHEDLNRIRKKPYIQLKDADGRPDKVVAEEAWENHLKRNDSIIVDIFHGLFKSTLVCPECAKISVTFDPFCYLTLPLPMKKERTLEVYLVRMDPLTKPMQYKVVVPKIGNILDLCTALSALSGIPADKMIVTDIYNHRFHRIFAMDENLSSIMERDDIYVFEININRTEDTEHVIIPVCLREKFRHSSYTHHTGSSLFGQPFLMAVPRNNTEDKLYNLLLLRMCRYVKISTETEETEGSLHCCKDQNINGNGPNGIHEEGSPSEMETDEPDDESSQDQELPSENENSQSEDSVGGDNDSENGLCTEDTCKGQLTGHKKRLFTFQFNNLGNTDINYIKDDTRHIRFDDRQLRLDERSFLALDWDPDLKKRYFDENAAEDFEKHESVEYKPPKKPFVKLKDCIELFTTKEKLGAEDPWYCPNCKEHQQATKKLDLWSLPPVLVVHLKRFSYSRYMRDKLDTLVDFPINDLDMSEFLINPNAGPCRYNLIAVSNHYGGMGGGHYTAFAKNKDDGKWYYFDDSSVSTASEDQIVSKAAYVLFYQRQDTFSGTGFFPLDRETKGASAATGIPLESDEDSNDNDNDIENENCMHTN
How it was run: as §1

USP16 = USP16 (UniProt Q9Y5T5)
How it was run: as §1

Measured: log2 ratio of Biotin-Ahx-Ub-VS probe labelling

Sequence of USP10 (Q14694 whole entry): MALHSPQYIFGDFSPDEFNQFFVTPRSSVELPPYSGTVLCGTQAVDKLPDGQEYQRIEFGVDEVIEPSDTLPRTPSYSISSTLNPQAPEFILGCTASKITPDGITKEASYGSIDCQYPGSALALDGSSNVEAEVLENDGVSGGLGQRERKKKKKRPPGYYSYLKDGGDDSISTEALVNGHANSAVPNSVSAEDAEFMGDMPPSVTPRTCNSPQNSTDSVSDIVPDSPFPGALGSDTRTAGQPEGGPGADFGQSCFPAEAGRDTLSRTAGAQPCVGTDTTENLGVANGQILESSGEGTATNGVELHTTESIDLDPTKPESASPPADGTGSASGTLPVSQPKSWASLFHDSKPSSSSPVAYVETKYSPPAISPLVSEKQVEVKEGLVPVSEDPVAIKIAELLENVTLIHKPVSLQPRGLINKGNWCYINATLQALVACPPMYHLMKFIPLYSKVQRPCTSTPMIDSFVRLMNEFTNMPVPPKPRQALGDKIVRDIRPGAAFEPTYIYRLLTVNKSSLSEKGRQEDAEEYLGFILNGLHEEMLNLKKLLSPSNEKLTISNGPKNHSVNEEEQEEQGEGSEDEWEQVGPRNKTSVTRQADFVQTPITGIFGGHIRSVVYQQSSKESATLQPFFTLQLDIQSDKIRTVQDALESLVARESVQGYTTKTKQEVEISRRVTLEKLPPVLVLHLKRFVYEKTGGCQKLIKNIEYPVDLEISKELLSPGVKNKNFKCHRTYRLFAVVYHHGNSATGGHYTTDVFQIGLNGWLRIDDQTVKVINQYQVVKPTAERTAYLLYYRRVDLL
Sequence of USP16 (Q9Y5T5 whole entry, looked up): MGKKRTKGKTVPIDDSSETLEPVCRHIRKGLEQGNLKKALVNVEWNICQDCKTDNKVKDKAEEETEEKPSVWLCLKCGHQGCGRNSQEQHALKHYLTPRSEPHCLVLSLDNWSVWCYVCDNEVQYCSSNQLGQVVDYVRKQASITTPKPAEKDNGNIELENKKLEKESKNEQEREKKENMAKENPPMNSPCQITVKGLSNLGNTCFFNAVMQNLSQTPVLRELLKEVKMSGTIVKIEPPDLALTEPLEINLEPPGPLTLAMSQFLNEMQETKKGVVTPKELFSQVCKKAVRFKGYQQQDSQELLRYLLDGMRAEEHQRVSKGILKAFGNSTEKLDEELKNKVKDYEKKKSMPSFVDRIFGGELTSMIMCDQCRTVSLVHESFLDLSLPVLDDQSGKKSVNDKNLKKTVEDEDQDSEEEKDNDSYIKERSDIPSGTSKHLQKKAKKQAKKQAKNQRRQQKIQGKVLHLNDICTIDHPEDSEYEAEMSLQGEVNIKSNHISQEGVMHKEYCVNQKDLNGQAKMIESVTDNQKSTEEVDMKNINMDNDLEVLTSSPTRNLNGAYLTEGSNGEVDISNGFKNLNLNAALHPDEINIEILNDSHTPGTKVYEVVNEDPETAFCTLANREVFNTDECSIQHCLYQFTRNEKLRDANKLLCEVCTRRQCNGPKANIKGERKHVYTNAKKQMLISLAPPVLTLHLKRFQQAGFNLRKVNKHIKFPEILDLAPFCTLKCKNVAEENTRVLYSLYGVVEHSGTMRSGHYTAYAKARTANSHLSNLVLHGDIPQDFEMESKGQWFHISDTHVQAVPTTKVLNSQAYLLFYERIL
Sequence of UCHL1 (P09936 whole entry, looked up): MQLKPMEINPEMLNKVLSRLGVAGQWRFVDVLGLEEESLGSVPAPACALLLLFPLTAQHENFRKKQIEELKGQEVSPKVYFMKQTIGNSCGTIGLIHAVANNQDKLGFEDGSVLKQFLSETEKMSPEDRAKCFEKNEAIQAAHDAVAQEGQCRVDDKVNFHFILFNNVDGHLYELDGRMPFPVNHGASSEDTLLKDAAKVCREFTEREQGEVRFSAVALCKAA

CC(NC(=O)CCl)c1csc(-c2ccccc2)n1.Cl (stereo not given)
inactive: OTUD6B -0.597 | PRPF8 -0.0372 | PSMD7 -0.175 | UCHL3 -0.457 | UCHL5 -0.71 | USP10 -0.126 | USP15 -0.386
active: OTUD7B -1.07 | UCHL1 -1.3 | USP16 -1.03

Cc1ccc(C)c(Oc2ccc(CNC(=O)CCl)cn2)c1.Cl
active: OTUD7B -1.04 | UCHL1 -1.3 | UCHL3 -1.04
inactive: OTUD6B -0.139 | PRPF8 -0.126 | PSMD7 -0.306 | UCHL5 -0.435 | USP10 -0.166 | USP15 -0.359 | USP16 -0.0509

Cc1cc(CC(C)NC(=O)CCl)n[nH]1 (stereo not given)
inactive: OTUD6B -0.0562 | OTUD7B -0.54 | PRPF8 -0.109 | PSMD7 -0.276 | UCHL1 -0.533 | UCHL3 -0.222 | UCHL5 -0.292 | USP10 -0.0255 | USP15 -0.325 | USP16 0.186

O=C(CCl)N1CCOCC1C1CC1 (stereo not given)
active: UCHL1 -1.92
inactive: OTUD6B -0.211 | OTUD7B -0.512 | PRPF8 -0.182 | PSMD7 -0.142 | UCHL3 0.225 | UCHL5 -0.257 | USP10 -0.0983 | USP15 -0.122 | USP16 -0.345

Cc1cc(NC(=O)CCl)n(-c2ccccc2)n1
active: UCHL1 -1.18
inactive: OTUD6B -0.0228 | OTUD7B -0.528 | PRPF8 0.173 | PSMD7 0.00596 | UCHL3 0.614 | UCHL5 -0.0207 | USP10 -0.234 | USP15 -0.2 | USP16 -0.321

O=C(CCl)N(C1CCCC1)C1CCS(=O)(=O)C1 (stereo not given)
active: UCHL1 -1.47
inactive: OTUD6B -0.0743 | OTUD7B -0.147 | PRPF8 0.17 | PSMD7 0.00755 | UCHL3 0.248 | UCHL5 -0.176 | USP10 -0.0694 | USP15 -0.235 | USP16 -0.121

NS(=O)(=O)c1ccc(Cl)c(NC(=O)CCl)c1
inactive: OTUD6B -0.573 | PRPF8 -0.153 | PSMD7 -0.125 | UCHL3 0.209 | UCHL5 -0.489 | USP10 -0.299 | USP15 -0.166 | USP16 0.0198
active: OTUD7B -1.63 | UCHL1 -1.51

O=C(CCl)NC1CCN(C(=O)C2CCCCC2)CC1
inactive: OTUD6B 0.191 | OTUD7B -0.643 | PRPF8 0.0534 | PSMD7 -0.106 | UCHL1 -0.513 | UCHL3 0.338 | UCHL5 0.125 | USP10 -0.0591 | USP15 -0.0587 | USP16 -0.0778

O=C(CCl)N1CCN(C(=O)N2CCCCC2)CC1
active: OTUD6B -1.28 | OTUD7B -1.17 | UCHL1 -2.3
inactive: PRPF8 -0.0826 | PSMD7 -0.335 | UCHL3 -0.528 | UCHL5 -0.96 | USP10 -0.21 | USP15 -0.839 | USP16 0.0515

O=C(CCl)NC1CCCCNC1=O (stereo not given)
inactive: OTUD6B -0.522 | OTUD7B -0.212 | PRPF8 -0.0633 | PSMD7 -0.0971 | UCHL3 0.241 | UCHL5 -0.137 | USP10 -0.269 | USP15 -0.252 | USP16 -0.792
active: UCHL1 -1.46

O=C(CCl)NCCc1cccc2ccccc12
inactive: OTUD6B 0.0475 | OTUD7B -0.286 | PRPF8 0.117 | PSMD7 0.0665 | UCHL1 -0.978 | UCHL3 0.331 | UCHL5 -0.029 | USP10 -0.0479 | USP15 0.076 | USP16 -0.496

COc1ccc(Cl)cc1NC(=O)CCl
inactive: OTUD6B -0.594 | PRPF8 -0.0117 | PSMD7 -0.241 | UCHL3 -0.0348 | UCHL5 -0.501 | USP10 -0.263 | USP15 -0.674 | USP16 -0.286
active: OTUD7B -1.29 | UCHL1 -1.01

N#Cc1ccc(CNC(=O)CCl)cc1
active: UCHL1 -1.19
inactive: OTUD6B 0.025 | OTUD7B -0.865 | PRPF8 -0.187 | PSMD7 -0.28 | UCHL3 0.183 | UCHL5 -0.131 | USP10 -0.0787 | USP15 -0.145 | USP16 0.29

CCN(Cc1ccc(C#N)cc1F)C(=O)CCl
active: UCHL1 -1.35
inactive: OTUD6B -0.409 | OTUD7B -0.641 | PRPF8 0.0668 | PSMD7 -0.234 | UCHL3 0.0414 | UCHL5 -0.5 | USP10 -0.11 | USP15 -0.275 | USP16 0.17
